Experimental data: PubChem BioAssay (EPA / NIEHS)
Results filed as inconclusive are left out. Active and inactive are the calls of the source. Rule for the calls: active = hit-call score of the fitted dose curve at least 0.9, where 1 is the maximum; inconclusive = response in the unintended direction; inactive = score below 0.9.

System: not listed separately
Assay: TOX21_p53_BLA_p4_viability: Viability Assessment in the Tox21 HCT-116 p53 Agonism Beta-lactamase Assay, Phase 4 (AID 2283597);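 note: hits lower the luminescence signal meaning cytotoxicity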
Method in brief: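 HCT-116 p53-bla cells, 4000/well, dosed after 5 h attachment and incubated 16 h at 37 °C, 5% CO2. Viability from CellTiter-Glo ATP luminescence after 30 min at room temperature, taken after the beta-lactamase read; loss of signal indicates cytotoxicity.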
For CCCOCC(=Nc1ccc(Cl)cc1C(F)(F)F)n1ccnc1, the AC50 was 24.9 µM (active). In the case of CCOC(=O)COc1cc(-c2nn(C)c(OC(F)F)c2Cl)c(F)cc1Cl, the outcome is reported as “inactive”. With CC(COc1ccc(Oc2ccccc2)cc1)Oc1ccccn1 (stereo not given) the outcome was “inactive”. For CC1=NNC(=O)N(/N=C/c2cccnc2)C1, the outcome was “inactive”. In the case of CCCSP(=O)(OCC)Oc1ccc(Br)cc1Cl (stereo not given), the outcome is reported as “inactive”. With COc1ccc(C(=CC(=O)N2CCOCC2)c2ccc(Cl)cc2)cc1OC the outcome was “inactive”. With Cc1nn(-c2cc(NS(C)(=O)=O)c(Cl)cc2Cl)c(=O)n1C(F)F the outcome was “inactive”. For C#CC(C)(C)NC(=O)c1cc(Cl)cc(Cl)c1, the outcome was “inactive”. With CC(C1CC1)C(O)(Cn1cncn1)c1ccc(Cl)cc1 (stereo not given) the outcome was “inactive”. In the case of CCNc1nc(Cl)nc(NC(C)(C)C#N)n1, the outcome is reported as “inactive”. In the case of CCCCOC(=O)[C@@H](C)Oc1ccc(Oc2ccc(C#N)cc2F)cc1, the outcome is reported as “inactive”. For COP(=O)(NC(C)=O)SC (stereo not given), the outcome was “inactive”. In the case of CCOP(=S)(Oc1cnc(C(C)(C)C)nc1)OC(C)C (stereo not given), the outcome is reported as “inactive”. In the case of CNC(=O)Oc1cccc2c1OC(C)(C)O2, the outcome is reported as “inactive”.

Target: Cellular tumor antigen p53 (Homo sapiens) (UniProt P04637)
Sequence (P04637 whole entry, looked up): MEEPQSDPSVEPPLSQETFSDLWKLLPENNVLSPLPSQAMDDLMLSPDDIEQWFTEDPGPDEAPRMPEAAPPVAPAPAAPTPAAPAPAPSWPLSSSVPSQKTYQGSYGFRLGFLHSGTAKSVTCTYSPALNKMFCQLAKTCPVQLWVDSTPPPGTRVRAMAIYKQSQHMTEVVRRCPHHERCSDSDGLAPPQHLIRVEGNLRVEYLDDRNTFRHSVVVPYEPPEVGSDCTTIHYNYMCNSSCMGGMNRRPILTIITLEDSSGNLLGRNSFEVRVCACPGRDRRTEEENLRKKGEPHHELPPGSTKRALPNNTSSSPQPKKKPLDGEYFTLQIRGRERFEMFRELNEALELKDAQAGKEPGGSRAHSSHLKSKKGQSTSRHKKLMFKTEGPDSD
Assay: TOX21_p53_BLA_p5_ratio: Tox21 HCT-116 p53 Agonism Beta-lactamase Assay, Ratio, Phase 5 (AID 2283599)
Method in brief: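 HCT-116 p53-bla cells (4000/well) plated 5 h, dosed with compound (217-fold DMSO dilution) for 16 h at 37 C; CCF4-AM substrate 2 h at room temperature. Activity is the 460/530 nm emission ratio (405 nm excitation), fitted in gain-of-signal direction versus DMSO.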
In the case of C[N+]1(C)CCCCC1, the outcome is reported as “inactive”. For CCCOCC(=Nc1ccc(Cl)cc1C(F)(F)F)n1ccnc1, the AC50 was 48.5 µM (active). With CC(COc1ccc(Oc2ccccc2)cc1)Oc1ccccn1 (stereo not given) the outcome was “inactive”. For CCCSP(=O)(OCC)Oc1ccc(Br)cc1Cl (stereo not given), the outcome was “inactive”. For CCOP(=O)(OCC)Oc1cc(C)nc(C(C)C)n1, the outcome was “inactive”. In the case of C#CC(C)(C)NC(=O)c1cc(Cl)cc(Cl)c1, the outcome is reported as “inactive”. With CCNc1nc(Cl)nc(NC(C)(C)C#N)n1 the outcome was “inactive”. In the case of CCCCOC(=O)[C@@H](C)Oc1ccc(Oc2ccc(C#N)cc2F)cc1, the outcome is reported as “inactive”. In the case of COP(=O)(NC(C)=O)SC (stereo not given), the outcome is reported as “inactive”. In the case of CCOP(=S)(OCC)Oc1ccc([N+](=O)[O-])cc1, the outcome is reported as “inactive”. For CNc1cnn(-c2cccc(C(F)(F)F)c2)c(=O)c1Cl, the outcome was “inactive”. With CN1COCN(Cc2cnc(Cl)s2)C1=N[N+](=O)[O-] the outcome was “inactive”. In the case of CNC(=O)Oc1cccc2c1OC(C)(C)O2, the outcome is reported as “inactive”. For CCCOc1nn(C(=O)NS(=O)(=O)c2ccccc2C(=O)OC)c(=O)n1C, the outcome was “inactive”.

System: not listed separately
Assay: TOX21_p53_BLA_p5_viability: Viability Assessment in the Tox21 HCT-116 p53 Agonism Beta-lactamase Assay, Phase 5 (AID 2283600)
Method in brief: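 HCT-116 p53 beta-lactamase reporter cells, 4000/well, were exposed to compound (pin transfer, 217-fold dilution) for 16 hours at 37C. Cellular ATP was read by CellTiter-Glo luminescence after 30 min at room temperature.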
For CCCOCC(=Nc1ccc(Cl)cc1C(F)(F)F)n1ccnc1, the AC50 was 31.2 µM (active). For COc1cccc(C(=O)NN(C(=O)c2cc(C)cc(C)c2)C(C)(C)C)c1C, the outcome was “inactive”. For CCC(=NOC/C=C/Cl)C1=C(O)CC(C2CCOCC2)CC1=O (stereo not given), the outcome was “inactive”. For CCOP(=S)(OCC)OC(Cl)C(Cl)(Cl)Cl (stereo not given), the outcome was “inactive”. With CC1=NNC(=O)N(/N=C/c2cccnc2)C1 the outcome was “inactive”. In the case of CCCSP(=O)(OCC)Oc1ccc(Br)cc1Cl (stereo not given), the outcome is reported as “inactive”. For CCOP(=O)(OCC)Oc1cc(C)nc(C(C)C)n1, the outcome was “inactive”. In the case of COc1ccc(C(=CC(=O)N2CCOCC2)c2ccc(Cl)cc2)cc1OC, the outcome is reported as “inactive”. With CNC(=O)ON=C(C)SC the outcome was “inactive”. In the case of Cc1nn(-c2cc(NS(C)(=O)=O)c(Cl)cc2Cl)c(=O)n1C(F)F, the outcome is reported as “inactive”. For C#CC(C)(C)NC(=O)c1cc(Cl)cc(Cl)c1, the outcome was “inactive”. With CC(C1CC1)C(O)(Cn1cncn1)c1ccc(Cl)cc1 (stereo not given) the outcome was “inactive”. In the case of CCOP(=S)(Oc1cnc(C(C)(C)C)nc1)OC(C)C (stereo not given), the outcome is reported as “inactive”. For CSc1nc(NC(C)C)nc(NC(C)C)n1, the outcome was “inactive”.

System: not listed separately
Assay: Tanguay_ZF_120hpf_MORT_legacy: (Legacy) Oregon State University Tanguay Lab 120 Hour Post-fertilization zebrafish Assay for Mortality (AID 2283633);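 for AC50: fitted as increase in binary mortality versus DMSO negative control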
Method in brief: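 Dechorionated Tropical 5D wild-type zebrafish embryos, one per well from 6 hpf, static exposure in 0.64% DMSO at 28C until 120 hpf. Mortality scored as binary by brightfield microscopy at 24 and 120 hpf.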
For CC(COc1ccc(Oc2ccccc2)cc1)Oc1ccccn1 (stereo not given), the outcome was “inactive”. In the case of CCC(=NOC/C=C/Cl)C1=C(O)CC(C2CCOCC2)CC1=O (stereo not given), the outcome is reported as “inactive”. In the case of Cc1ccn2nc(S(=O)(=O)Nc3c(F)cccc3F)nc2n1, the outcome is reported as “inactive”. In the case of COc1ccc(C(=CC(=O)N2CCOCC2)c2ccc(Cl)cc2)cc1OC, the outcome is reported as “inactive”. With COP(=O)(OC)OC(Br)C(Cl)(Cl)Br (stereo not given) the outcome was “inactive”. In the case of CCc1cnc(C2=NC(C)(C(C)C)C(=O)N2)c(C(=O)O)c1 (stereo not given), the outcome is reported as “inactive”. In the case of CCNc1nc(Cl)nc(NC(C)(C)C#N)n1, the outcome is reported as “inactive”. With COP(=O)(NC(C)=O)SC (stereo not given) the outcome was “inactive”. In the case of CCOP(=S)(OCC)Oc1ccc([N+](=O)[O-])cc1, the outcome is reported as “inactive”. For CNc1cnn(-c2cccc(C(F)(F)F)c2)c(=O)c1Cl, the outcome was “inactive”. In the case of CSc1nc(NC(C)C)nc(NC(C)C)n1, the outcome is reported as “inactive”. With CN1COCN(Cc2cnc(Cl)s2)C1=N[N+](=O)[O-] the outcome was “inactive”. For C=C(C)[C@H]1Cc2c(ccc3c2O[C@@H]2COc4cc(OC)c(OC)cc4[C@@H]2C3=O)O1, the AC50 was 0.347 µM (active).

System: not listed separately
Assay: Tanguay_ZF_120hpf_YSE_legacy: (Legacy) Oregon State University Tanguay Lab 120 Hour Post-fertilization zebrafish Assay for Yolk Sac Edema (AID 2283634);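 for AC50: actives raise the incidence of yolk sac edema above the DMSO baseline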
Method in brief: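 Dechorionated Tropical 5D wild-type zebrafish embryos were exposed statically, one per well, from 6 to 120 hpf at 28C in 0.64% DMSO. Yolk sac edema was scored present/absent by brightfield at 120 hpf, and dead embryos were excluded.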
In the case of C[N+]1(C)CCCCC1, the outcome is reported as “inactive”. For O=[N+]([O-])c1cc(C(F)(F)F)c(Cl)c([N+](=O)[O-])c1Nc1ncc(C(F)(F)F)cc1Cl, the outcome was “inactive”. In the case of CCCOCC(=Nc1ccc(Cl)cc1C(F)(F)F)n1ccnc1, the outcome is reported as “inactive”. For CCOC(=O)COc1cc(-c2nn(C)c(OC(F)F)c2Cl)c(F)cc1Cl, the outcome was “inactive”. In the case of CCOP(=O)(SC(C)CC)N1CCSC1=O (stereo not given), the outcome is reported as “inactive”. With CN(C)[C@@H]1C(=O)C(C(N)=O)=C(O)[C@@]2(O)C(=O)C3=C(O)c4c(O)cccc4[C@@](C)(O)[C@H]3[C@H](O)[C@@H]12 the outcome was “inactive”. With COc1cccc(C(=O)NN(C(=O)c2cc(C)cc(C)c2)C(C)(C)C)c1C the outcome was “inactive”. With CCC(=NOC/C=C/Cl)C1=C(O)CC(C2CCOCC2)CC1=O (stereo not given) the outcome was “inactive”. For CCOP(=S)(OCC)OC(Cl)C(Cl)(Cl)Cl (stereo not given), the outcome was “inactive”. With CC1=NNC(=O)N(/N=C/c2cccnc2)C1 the outcome was “inactive”. With Cc1ccn2nc(S(=O)(=O)Nc3c(F)cccc3F)nc2n1 the outcome was “inactive”. With Nc1c(Cl)cc([N+](=O)[O-])cc1Cl the AC50 was 33 µM (active). With CCCSP(=O)(OCC)Oc1ccc(Br)cc1Cl (stereo not given) the outcome was “inactive”. In the case of CCOP(=O)(OCC)Oc1cc(C)nc(C(C)C)n1, the outcome is reported as “inactive”. For COc1ccc(C(=CC(=O)N2CCOCC2)c2ccc(Cl)cc2)cc1OC, the AC50 was 48.3 µM (active). In the case of CNC(=O)ON=C(C)SC, the outcome is reported as “inactive”. With CCCSP(=O)(OCC)SCCC the outcome was “inactive”. For COP(=O)(OC)OC(Br)C(Cl)(Cl)Br (stereo not given), the outcome was “inactive”. In the case of CCc1cnc(C2=NC(C)(C(C)C)C(=O)N2)c(C(=O)O)c1 (stereo not given), the outcome is reported as “inactive”. In the case of Cc1nn(-c2cc(NS(C)(=O)=O)c(Cl)cc2Cl)c(=O)n1C(F)F, the outcome is reported as “inactive”. With C#CC(C)(C)NC(=O)c1cc(Cl)cc(Cl)c1 the outcome was “inactive”. For CC(C1CC1)C(O)(Cn1cncn1)c1ccc(Cl)cc1 (stereo not given), the AC50 was 36.3 µM (active). With CCNc1nc(Cl)nc(NC(C)(C)C#N)n1 the outcome was “inactive”. With CCCCOC(=O)[C@@H](C)Oc1ccc(Oc2ccc(C#N)cc2F)cc1 the outcome was “inactive”. For COP(=O)(NC(C)=O)SC (stereo not given), the outcome was “inactive”. With CCOP(=S)(OCC)Oc1ccc([N+](=O)[O-])cc1 the outcome was “inactive”. With CCc1cccc(CC)c1N(COC)C(=O)CCl the outcome was “inactive”. For CNc1cnn(-c2cccc(C(F)(F)F)c2)c(=O)c1Cl, the outcome was “inactive”. In the case of CCOP(=S)(Oc1cnc(C(C)(C)C)nc1)OC(C)C (stereo not given), the outcome is reported as “inactive”. In the case of CSc1nc(NC(C)C)nc(NC(C)C)n1, the outcome is reported as “inactive”. With CN1COCN(Cc2cnc(Cl)s2)C1=N[N+](=O)[O-] the outcome was “inactive”. In the case of O=C(O)c1cc(Oc2ccc(C(F)(F)F)cc2Cl)ccc1[N+](=O)[O-], the outcome is reported as “inactive”. With C=C(C)[C@H]1Cc2c(ccc3c2O[C@@H]2COc4cc(OC)c(OC)cc4[C@@H]2C3=O)O1 the outcome was “inactive”. In the case of CNC(=O)Oc1cccc2c1OC(C)(C)O2, the outcome is reported as “inactive”. For CCCOc1nn(C(=O)NS(=O)(=O)c2ccccc2C(=O)OC)c(=O)n1C, the outcome was “inactive”.
